Assay results: the supplement of paper PMC11172423
A number with no mark means an inactive call.

Legend:
[1] = test system: Falciformispora senegalensis CBS197.79; test: growth relative to untreated control; higher = less inhibition, active = 20 or less
Outline: (§1)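 In 96-well plates, suspended hyphal fragments of M. mycetomatis MM55 or F. senegalensis CBS197.79 were exposed to compound at 100 or 25 µM for 7 days at 37 °C. The suspension medium was colourless RPMI 1640 with L-glutamine and MOPS, adjusted to 68–72% transmission at 660 nm. Viability was measured with MTS (2 h, 490 nm) or resazurin (600 nm). Growth means metabolic activity compared with the untreated growth control after blank correction of both with medium plus dye.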

[2] = test system: Madurella mycetomatis MM55; test: as above
Outline: as §1

| SMILES | growth ([1]; 25 µM) | growth ([1]; 100 µM) | growth ([2]; 25 µM) | growth ([2]; 100 µM) |
| --- | --- | --- | --- | --- |
| CN(C)CCNC(=O)c1ccc(Nc2nccc(-c3ccc(Cl)c(Cl)c3)n2)cc1 | 24.5% | 43.3% |  |  |
| O=C(OI(OC(=O)C(F)(F)F)c1ccccc1)C(F)(F)F | 97.9% | 93% |  |  |
| CN(C)C(=N)N=C(N)N | 104% | 105% | 87% | 87.2% |
| C=CCNc1nc(NCC=C)nc(N2CCN(C(c3ccc(F)cc3)c3ccc(F)cc3)CC2)n1 | 105% | 91.3% |  |  |
| O=c1[nH]c2ccccc2n1CCCN1CCN(C(c2ccccc2)c2ccccc2)CC1 | 103% | 28.7% |  |  |
| CC(C)(C)NC(=O)N[C@H](C(=O)N1C[C@H]2[C@@H]([C@H]1C(=O)NC(CC1CCC1)C(=O)C(N)=O)C2(C)C)C(C)(C)C (some centres undefined) | 103% | 101% |  |  |
| Cc1ccc(C)c2sc(N(CCCn3ccnc3)C(=O)c3ccco3)nc12 | 38.5% | 30% |  |  |
| O=C(NC1(CO)CCOCC1)c1cc2ccc(C(F)(F)F)cc2[nH]1 | 89.7% | 82.1% |  |  |
| NS(=O)(=O)OC[C@@H]1C[C@@H](n2ccc3c(N[C@H]4CCc5ccccc54)ncnc32)C[C@@H]1O | 112% | 101% | 85% | 99.5% |
| CCCCC(=O)N(Cc1ccc(-c2ccccc2-c2nn[nH]n2)cc1)[C@H](C(=O)O)C(C)C | 103% | 107% |  |  |
| C=CC(=O)Nc1cc(Nc2nccc(-c3cn(C)c4ccccc34)n2)c(OC)cc1N(C)CCN(C)C | 7.88% (active) | 12.6% (active) |  |  |
| C[C@]1(c2nc3c(C(N)=O)cccc3[nH]2)CCCN1 | 95.9% | 93.8% |  |  |
| CC(C)(C)Nc1ncc2nc(Nc3cc(Cl)cc(C(F)(F)F)c3)n([C@H]3C[C@H](N)C3)c2n1 | 50.9% | 11.3% (active) | 7.82% (active) | 5.73% (active) |
| CC(C)Nc1cccnc1N1CCN(C(=O)c2cc3cc(NS(C)(=O)=O)ccc3[nH]2)CC1 | 101% | 96.5% | 104% | 96.3% |
| C[C@@H]1CCCN1CCc1cc2cc(-c3ccc(C#N)cc3)ccc2o1 | 98.4% | 17.8% (active) | 71.7% | 4.57% (active) |
| CCCN1CCC=C(c2cc(-c3ccc(C)cc3)no2)C1 | 103% | 16.5% (active) | 92.6% | 4.88% (active) |
| Cn1c(O)nnc1Cn1ccc(C(F)(F)F)c(Oc2cc(Cl)cc(C#N)c2)c1=O | 106% | 106% | 92.7% | 90.8% |
| CCSc1ccc2c(c1)N(CCCN1CCN(C)CC1)c1ccccc1S2 | 7.2% (active) | 11.7% (active) | 3.68% (active) | 3.76% (active) |
| Cc1nn(C)c(Oc2ccccc2)c1C=NOCc1ccc(C(=O)OC(C)(C)C)cc1 | 95% | 89% | 83.5% | 102% |
| O=C(Nc1cccc(-c2cc3nc(Nc4ccc(N5CCOCC5)cc4)ncc3[nH]2)c1)C1CC1 | 89.7% | 85.2% | 78.9% | 72.6% |
| CCOCCCNc1nc2cc(OC)c(OC)cc2c2nc(-c3ccccc3)nn12 | 93.1% | 89.3% | 95.5% | 120% |
| CCCNc1nc(NC2CCCCC2)c2ccsc2n1 | 85.5% | 88.3% | 14.7% (active) | 48.2% |
| Fc1ccc([C@@H]2CCNC[C@H]2COc2ccc3c(c2)OCO3)cc1 | 101% | 15.3% (active) | 5.94% (active) | 3.06% (active) |
| COc1ccc(-c2cc3ncnc(N4CCN(CCN5CCCC5)CC4)c3s2)cc1 | 7.35% (active) | 14.9% (active) | 4.86% (active) | 4.96% (active) |
| Cc1c2c(n3c(nc4ccccc43)c1C#N)N(CCN(C)C)CC2 | 64.5% | 88.2% | 101% | 43.7% |
| N#Cc1ccc(-c2n[nH]c3ccc(-c4n[nH]c(CC(F)(F)F)n4)cc23)cc1 | 94% | 98.3% | 109% | 114% |
